According to PubChem BioAssay (NCI):
The panel holds about 79,000 compounds, 15% with a hit somewhere; the sample as a whole holds those more often. Unmarked numbers belong to inactive results. Calls of active or inactive are those of the source. Rule as the data show it: active = growth inhibition above about 70%; inactive = the rest.

Test: NCI Yeast Anticancer Drug Screen. Data for the CLN2oe strain (AID 163);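 also: 0% = growth of vehicle-only control cultures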
Details: S. cerevisiae CLN2oe strain, hits give high values
Procedure: Growth inhibition of yeast strains with defined genetic alterations is measured as a screen for potential anti-cancer activity. Selected strains with alterations in DNA damage repair or cell cycle control were exposed to compounds and growth inhibition was measured relative to vehicle treated controls. The strain used in this assay is CLN2oe

Compound: COc1cccc2c1C(=O)c1c(O)c3c(c(O)c1C2=O)C[C@@](O)(/C(C)=N\O)C[C@@H]3OC1CC(N)C(O)C(C)O1 (stereo not given in full)
- growth inhibition (at 1.2 µM): -1%
- growth inhibition (at 3.7 µM): 2%
- growth inhibition (at 11.0 µM): 8%
- growth inhibition (at 33.0 µM): 13%
- growth inhibition (at 100.0 µM): 44%

Compound: COc1ccc(OC)c(/C=C/[N+](=O)[O-])c1
- growth inhibition (at 1.2 µM): 6%
- growth inhibition (at 3.7 µM): 9%
- growth inhibition (at 11.0 µM): 13%
- growth inhibition (at 33.0 µM): 37%
- growth inhibition (at 100.0 µM): 95% (active)

Compound: Oc1cccc2nc3ccccc3nc12
- growth inhibition (at 1.2 µM): -27%
- growth inhibition (at 3.7 µM): -14%
- growth inhibition (at 11.0 µM): -22%
- growth inhibition (at 33.0 µM): 6%
- growth inhibition (at 100.0 µM): 93% (active)

Compound: CC1(C)N=C(N)N=C(N)N1c1cccc(N)c1.[Sn]
- growth inhibition (at 1.2 µM): -10%
- growth inhibition (at 3.7 µM): -1%
- growth inhibition (at 11.0 µM): -3%
- growth inhibition (at 33.0 µM): -2%
- growth inhibition (at 100.0 µM): -7%

Compound: CC1=C(CO)C2=C(C)C3(CC3)[C@@](C)(O)C(=O)C2=C1
- growth inhibition (at 1.2 µM): -7%
- growth inhibition (at 3.7 µM): -6%
- growth inhibition (at 11.0 µM): -13%
- growth inhibition (at 33.0 µM): -11%
- growth inhibition (at 100.0 µM): -2%

Compound: C/C(=N\O)c1ccc2ccc3ccccc3c2c1
- growth inhibition (at 1.2 µM): -1%
- growth inhibition (at 3.7 µM): 2%
- growth inhibition (at 11.0 µM): 6%
- growth inhibition (at 33.0 µM): 28%
- growth inhibition (at 100.0 µM): 87% (active)

Compound: O=C(Nc1cc(Cl)ccc1Cl)C(Cl)(Cl)Cl
- growth inhibition (at 1.2 µM): 4%
- growth inhibition (at 3.7 µM): 5%
- growth inhibition (at 11.0 µM): 10%
- growth inhibition (at 33.0 µM): 7%
- growth inhibition (at 100.0 µM): 9%

Compound: CCNC(=O)OCC1C2=C(C(=O)C(C)=C(N)C2=O)N2CC3C(N3C)C12OC (stereo not given)
- growth inhibition (at 1.2 µM): 4%
- growth inhibition (at 3.7 µM): 4%
- growth inhibition (at 11.0 µM): 19%
- growth inhibition (at 33.0 µM): 41%
- growth inhibition (at 100.0 µM): 80% (active)
